An excerpt weighted towards active compounds, which were near 1.1% of everything screened.
HTR5A inv ag: inverse agonist of human HTR5A in OPRM1-OPRD1 counter-screen; inhibition, % at 9.3 µM; P47898; HTR5A cell line, luminescence, inverse agonism; 0.083% of 340,000 active; in the data active = inhibition mostly above about 23%, no sharp cut-off; inactive = mostly below about 18%;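 also: 0% = cells with DMSO and 100% = no-cell wells with DMSO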
HTR5A ag ctr: activates human HTR5A in OPRM1-OPRD1 agonist counter-screen | P47898 | HTR5A agonist assay, luminescence, cell-based | activation, % at 9.3 µM | 0.61% of 340,000 active | AID 504692; in the data active = activation mostly above about 9.5%, no sharp cut-off; inactive = mostly below about 7.6%;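 also: 0% = cells with vehicle only and 100% = reference agonist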
MOR-DOR inv ag: inverse agonists of human mu-delta opioid receptor heterodimerization. AID 504357. P35372+P41143. 0.21% of 340,000 active. inhibition, % at 9.3 µM. cell-based MOR-DOR heterodimer luminescence, inverse agonism; in the data active = inhibition above about 22%, passing the limit was not always enough;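 also: 0% = cells with DMSO and 100% = wells without cells with DMSO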
Target sequence (P35372 whole entry, looked up): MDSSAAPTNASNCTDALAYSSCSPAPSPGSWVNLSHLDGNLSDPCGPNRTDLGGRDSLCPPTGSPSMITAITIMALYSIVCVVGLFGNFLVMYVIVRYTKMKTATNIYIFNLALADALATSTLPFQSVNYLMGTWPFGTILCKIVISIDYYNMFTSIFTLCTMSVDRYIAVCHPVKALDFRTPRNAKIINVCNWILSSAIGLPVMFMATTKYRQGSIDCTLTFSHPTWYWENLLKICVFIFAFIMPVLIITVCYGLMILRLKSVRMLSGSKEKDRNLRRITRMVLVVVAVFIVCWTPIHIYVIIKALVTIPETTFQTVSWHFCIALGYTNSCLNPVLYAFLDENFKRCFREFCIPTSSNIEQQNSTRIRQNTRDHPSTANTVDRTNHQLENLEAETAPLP
Target sequence (P41143 whole entry, looked up): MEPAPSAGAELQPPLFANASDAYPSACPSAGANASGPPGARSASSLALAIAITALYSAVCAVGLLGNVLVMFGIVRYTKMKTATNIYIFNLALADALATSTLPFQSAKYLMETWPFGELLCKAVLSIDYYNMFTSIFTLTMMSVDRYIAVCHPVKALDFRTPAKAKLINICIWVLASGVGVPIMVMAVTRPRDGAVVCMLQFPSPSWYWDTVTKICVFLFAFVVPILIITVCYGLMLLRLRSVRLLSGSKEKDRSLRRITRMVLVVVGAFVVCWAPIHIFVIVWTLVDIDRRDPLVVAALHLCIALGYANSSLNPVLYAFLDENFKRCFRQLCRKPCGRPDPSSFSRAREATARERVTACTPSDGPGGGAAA
OPRM1-OPRD1 ag: OPRM1-OPRD1 heterodimerization agonism; P35372+P41143; cells, luminescence; activation, % at 9.3 µM; 0.3% of 340,000 active; AID 504326;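 also: 0% = vehicle-treated cells and 100% = reference agonist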
OPRM1-D1 ag cf: confirmation of human OPRM1-OPRD1 heterodimerization agonists; shares compounds with OPRM1-OPRD1 ag; cells, MOR-DOR heterodimerization, luminescence complementation; activation, % at 9.3 µM; 45% of 830 active; AID 504904;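 also: 0% = vehicle-treated cells and 100% = reference agonist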
HTR5A ag counter: counter-screen for OPRM1-OPRD1 agonists: human HTR5A agonism | shares compounds with OPRM1-OPRD1 ag | AID 504905 | activation, % at 9.3 µM | 8% of 830 active | HTR5A agonist counterscreen, cell luminescence; in the data active = activation above about 17%;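 also: 0% = vehicle-treated cells and 100% = reference agonist response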
Numbers without * were called inactive; i = inactive; . = no result given. Rule as the data show it, unless noted: active = activation above about 18%; inactive = the rest.

SMILES	HTR5A inv ag	HTR5A ag ctr	MOR-DOR inv ag	OPRM1-OPRD1 ag	OPRM1-D1 ag cf	HTR5A ag counter
Cc1ccc(C2(O)CN(c3ccccc3C)C3=[N+]2CCS3)cc1 (centres undefined)	11.9	4.5	i	349.0*	372.7*	0.9
CCOCCCN(C)C1CCN(C(=O)c2oc3ccccc3c2NC(=O)c2ccc(F)cc2)CC1	-4.8	1.3	11.8	-2.4	.	.
Cc1nnc(SCC(=O)NNC(=O)COc2ccc(Cl)cc2)n1C	-18.0	7.4	3.1	-0.6	.	.
O=C(CCNS(=O)(=O)c1ccccc1C(F)(F)F)N1CCN(S(=O)(=O)c2cccc(F)c2)CC1	8.7	-3.3	-6.4	1.0	.	.
Cc1ccc(OCCN2C(=O)C(=O)c3cc(C)ccc32)cc1	7.1	0.2	23.2	-4.4	.	.
C/C(=N\NC(=O)c1cccc(S(=O)(=O)Nc2cccc(Cl)c2)c1)c1cccs1	-15.2	5.8	-103.3	20.3*	3.3	0.3
CC(=O)c1ccc(S(=O)(=O)N2CCN(C(=O)CCC3CCCC3)CC2)cc1	1.2	-0.5	0.6	-0.1	.	.
N#CCC(=O)N/N=C/c1cc(Br)ccc1OCc1cccc2ccccc12	1.3	-0.4	-2.8	0.6	.	.
Cc1cc2c(cc1C)CSC(c1c(O)ccc3ccccc13)SC2	4.7	-4.4	-161.5	31.0*	18.7*	1.0
COc1ccc(C(CNC(=O)C2CC2)N(C)C)cc1 (centres undefined)	12.5	-4.9	3.6	-0.9	.	.
COc1ccc(CN2CCC(N(CCc3ccccc3)Cc3ccccc3)CC2)c(OC)c1	-9.2	3.2	i	107.2*	2.7	7.3
Cn1c(SCC(=O)NC(=O)NCc2ccccc2)nnc1C(F)(F)F	12.3	-5.0	3.3	-0.8	.	.
Cn1c(CN2CCN(c3cccc(Cl)c3)CC2)nc2ccccc21	11.0	2.8	-140.5	28.6*	123.6*	1.6
CCN1C(c2ccccc2)=C(c2ccccc2)S/C1=C\C=C1/SC(=S)N(C)C1=O	-16.3	12.9	i	137.1*	12.8	5.8
CCN(c1nc(N)c(C(=O)N=C(N)N)nc1Cl)C(C)C	-11.3	2.1	-282.3	51.0*	95.5*	-2.6
COc1ccc(C2NN=C(c3c[nH]c4ccccc34)C2O)cc1 (centres undefined)	-16.2	4.2	-22.2	3.9	.	.
CN(C)C(CNC(=O)C1CCN(S(=O)(=O)c2cccc(C(F)(F)F)c2)CC1)c1ccccc1 (centres undefined)	-0.3	0.1	-119.3	22.4*	139.8*	2.8
CN(C)CCCN(C(=O)c1ccc(S(=O)(=O)N(C)C2CCCCC2)cc1)c1nc2ccc(F)cc2s1	13.2	4.3	i	326.7*	120.9*	1.6
O=C(COC(=O)Cc1cccc(C(F)(F)F)c1)Nc1ccc2[nH]c(=O)[nH]c2c1	-7.1	2.6	-2.7	0.4	.	.
Cc1nc(NCC(c2ccccc2)N(C)C)c2c(C)c(C)sc2n1 (centres undefined)	-14.1	4.8	-301.8	37.4*	47.8*	7.0
CCOC(=O)C1(CCOc2ccccc2)CCN(Cc2cccn2-c2cccnc2)CC1	4.7	-1.7	i	224.3*	239.7*	0.7
N#Cc1c(N)nc(SCC(=O)C23CC4CC(CC(C4)C2)C3)c(C#N)c1-c1ccc(Cl)cc1	-17.6	6.8	-0.3	0.1	.	.
COc1ccccc1CN(C)C(=O)CSCC(=O)Nc1ccccc1F	3.0	-1.2	10.7	-2.7	.	.
c1ccc(CNc2c3ccccc3nc3ccccc23)cc1	5.0	-1.3	-122.2	22.1*	0.8	-2.2
O=C(O)CSc1ccc2ccccc2n1	-4.8	1.6	-7.9	1.4	.	.
O=C(NCc1ccc2c(c1)OCO2)C1CC(=O)N(CCc2ccccc2)C1 (centres undefined)	8.0	-2.7	8.8	-1.5	.	.
S=C(NNc1ccnc2cc(Cl)ccc12)Nc1ccccc1Cl	-28.7	1.9	-23.4	4.5	.	.
COc1ccc(C2C(C#N)=C(N)N(c3sc4c(c3C#N)CCCC4)C3=C2C(=O)CC(C)(C)C3)cc1 (centres undefined)	-3.6	0.9	i	87.8*	211.0*	-5.1
Cc1ccc(/C=N/NC(=O)c2cccc(S(=O)(=O)Nc3cccc(Cl)c3)c2)o1	15.6	0.3	-95.6	19.1*	21.5*	10.1
CCOc1ccc(S(=O)(=O)N2CCN(C(=O)C3CC3C)CC2)cc1 (centres undefined)	-15.9	4.0	2.8	-0.6	.	.

Screens as filed in PubChem.
